Screening data: PubChem, National Center for Advancing Translational Sciences (NCATS)
Hits are enriched below; roughly 0.45% of the tested compounds scored in any of these assays.
CXXC DNA block = inhibitors of human MLL CXXC domain-DNA interaction | MLL-CXXC / FITC-HOXA9 DNA fluorescence polarization | Potency, µM (doses to about 115 µM), without a hit: at the top dose activity change, negative = inhibition, actives largely listed as inhibitors | hit rate 0.037% among 290,000 | Q03164; active = well fitted inhibition curve with a large enough effect in the polarisation, with a control signal flat, not every such curve was filed as active; inconclusive = small, poorly fitted or top-dose-only effect, or effect the other way, or a change in a side signal; inactive = no such curve, though single readings can be large or run the other way; the % refers to the polarisation; note: potency is the fitted concentration of half-maximal effect
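Fluorescence polarization: 7 uM MLL-CXXC (stock) preincubated 5 min with compounds, then 50 nM fluorescein-HOX-A9 DNA (stock) added; 30 min ambient. Buffer 50 mM Tris-HCl pH 7.5, 50 mM NaCl, 1 mM DTT, 0.05% BSA.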
Menin-MLL FL inh = menin-MLL binding inhibition, fluorescein peptide; Fluorescence polarization, fluorescein-MLL peptide displacement from menin; FP activity change, % at 61.4 µM; 290,000 tested, under 10 active; AID 1766; active = well fitted curve in the direction sought with a large enough effect in the polarisation, not every such curve was filed as active; inconclusive = small, poorly fitted or top-dose-only effect, or effect the other way, or a change in a side signal; inactive = no such curve, though single readings can be large or run the other way; the % refers to the polarisation; note: % of control where 0% means no effect
Menin-MLL TR inh = menin-MLL binding inhibition, Texas Red mutant peptide | hit rate 0.23% among 270,000 | Potency, µM (top dose mostly 61.6 µM), without a hit: top-dose FP activity change, negative = inhibition, most hits filed as inhibitors | Menin + Texas Red MLL mutant peptide, fluorescence polarization; active = well fitted inhibition curve with a large enough effect in the polarisation, with a control signal flat, not every such curve was filed as active; inconclusive = small, poorly fitted or top-dose-only effect, or effect the other way, or a change in a side signal; inactive = no such curve, though single readings can be large or run the other way; the % refers to the polarisation; note: potency is the fitted concentration of half-maximal effect; % of control where 0% means no effect
Target sequence (O00255 whole entry, looked up): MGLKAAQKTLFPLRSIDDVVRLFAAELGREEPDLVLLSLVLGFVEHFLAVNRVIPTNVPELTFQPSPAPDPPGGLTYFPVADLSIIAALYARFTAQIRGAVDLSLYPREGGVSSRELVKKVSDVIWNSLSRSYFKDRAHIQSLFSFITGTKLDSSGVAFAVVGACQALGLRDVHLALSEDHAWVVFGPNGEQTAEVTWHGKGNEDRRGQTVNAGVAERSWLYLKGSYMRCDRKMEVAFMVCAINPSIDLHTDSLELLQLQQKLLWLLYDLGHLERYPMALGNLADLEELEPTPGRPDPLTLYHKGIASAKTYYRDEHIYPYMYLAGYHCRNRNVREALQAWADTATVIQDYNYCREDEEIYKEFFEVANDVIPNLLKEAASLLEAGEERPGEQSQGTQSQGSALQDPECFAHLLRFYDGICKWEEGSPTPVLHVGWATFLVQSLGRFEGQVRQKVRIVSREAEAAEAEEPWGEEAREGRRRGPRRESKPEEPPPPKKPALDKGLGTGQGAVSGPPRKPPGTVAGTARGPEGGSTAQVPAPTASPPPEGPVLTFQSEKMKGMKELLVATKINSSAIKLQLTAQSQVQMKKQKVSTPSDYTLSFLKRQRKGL
Akt phos inh = Akt phosphorylation inhibition; Neuro2A IGF-stimulated pAkt S473 HTRF, 20 min; active compounds read low; activity change, % for hits at 50 µM; hit rate 0.32% among 360,000; AID 651550; in the data active = activity change below about -80%; inconclusive = mostly about -51% to -80%; note: % is set by controls: 0 for no effect and ±100 for the full control effect
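Single-point screen (50 µM final compound) in Neuro2A cells stimulated 20 min with 6 nM IGF at 37 deg C. After lysis, Ser473-phosphorylated Akt read by HTRF (ex 330 nm, em 615/665 nm) as the 665/615 ratio.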
MBNL1-CUG inh = MBNL1-poly(CUG) RNA binding inhibition; hit rate 0.036% among 280,000; Potency, µM (series often up to 57.5 µM), without a hit: at the top dose activity change, negative = inhibition, most hits filed as inhibitors; AID 2675; TR-FRET MBNL1-His/biotin-(CUG)12 binding, 665/545 ratio; active = well fitted inhibition curve with a large enough effect in the signal ratio, with a control signal flat, not every such curve was filed as active; inconclusive = small, poorly fitted or top-dose-only effect, or effect the other way, or a change in a side signal; inactive = no such curve, though single readings can be large or run the other way; the % refers to the signal ratio; note: potency is the fitted concentration of half-maximal effect; % is set by controls: 0 for no effect and ±100 for the full control effect
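His-tagged MBNL1 binding to biotinylated (CUG)12 RNA was measured by TR-FRET using terbium anti-His antibody (0.055 ng/ul final) and streptavidin-XL665 (5 nM final). Compounds were titrated 92 nM to 58 uM; 60 min at room temperature.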
S-ASM inh = blocks human secretory acid sphingomyelinase | P17405 | placental ASM, HMU-PC fluorogenic substrate, 60 min | Potency, µM (titrated, usually from 57.5 µM), inactives show top-dose activity change, negative = inhibition, most hits filed as inhibitors | hit rate 0.006% among 340,000; active = well fitted inhibition curve with a large enough effect; inconclusive = small, poorly fitted or top-dose-only effect; inactive = no such curve, though single readings can be large or run the other way; note: potency is the fitted concentration of half-maximal effect
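Steps: dispense placental human ASM, pin compound, wait 10 min at room temperature, add HMU-PC0 substrate at 9 uM final, incubate 60 min at 37 °C, add stop solution raising pH to 10, read fluorescence.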
* = called active by the depositor.

Screening O=C(CCC1CCCN(C(=O)c2ccc3cc[nH]c3c2)C1)NCc1ccc(F)c(F)c1 (stereo not drawn) returned CXXC DNA block 5.5%, Menin-MLL FL inh -3.8, Menin-MLL TR inh -8.1%, Akt phos inh inactive, MBNL1-CUG inh -11.4% and S-ASM inh 5.1%.
For COC(=O)C1(C)NC(c2cccs2)C2C(=O)N(c3ccc(F)cc3)C(=O)C21 (stereo not drawn) the results were CXXC DNA block 1.5%, Menin-MLL FL inh 0.3, Menin-MLL TR inh -9.8%, Akt phos inh -107.2%*, MBNL1-CUG inh 8.4% and S-ASM inh -0.2%.
`Cc1nnc(SCc2cccs2)[nH]c1=O` gave CXXC DNA block 6.9%, Menin-MLL FL inh -1.1, Menin-MLL TR inh 12.1%, Akt phos inh inactive, MBNL1-CUG inh inconclusive and S-ASM inh 1.1%.
Screening CCOC(=O)C1C(=O)CC(C)(O)C(C(=O)OCC)C1c1cccs1 (stereo not drawn) returned CXXC DNA block -5.0%, Menin-MLL FL inh 2.3, Menin-MLL TR inh 2.8%, Akt phos inh -108.6%*, MBNL1-CUG inh -7.1% and S-ASM inh -1.8%.
Screening COC(=O)[C@H](Cc1ccccc1)NC(=O)NCc1cccs1 returned CXXC DNA block -4.5%, Menin-MLL FL inh 1.5, Akt phos inh -93.7%*, MBNL1-CUG inh 2.1% and S-ASM inh 1.4%.
For O=C(CSc1nnc(-c2ccncc2)o1)Oc1ccccc1 the results were CXXC DNA block -4.4%, Menin-MLL FL inh -0.2, Menin-MLL TR inh -11.5%, Akt phos inh -91.5%*, MBNL1-CUG inh 5.1% and S-ASM inh 1.7%.
`COc1cc(C)nc(OCCNC(=O)COc2ccc(Cl)cc2C)n1` gave CXXC DNA block -3.8%, Menin-MLL FL inh 0.1, Menin-MLL TR inh -17.9%, Akt phos inh -108.6%*, MBNL1-CUG inh 6.7% and S-ASM inh 5.2%.
`Cc1ccc(S(=O)(=O)N/N=C/c2cc(Br)c(C)o2)cc1` gave CXXC DNA block -0.8%, Menin-MLL FL inh 7.9, Menin-MLL TR inh 47.9%, Akt phos inh -95.4%*, MBNL1-CUG inh 10.4% and S-ASM inh -1.5%.
For Cc1ccc(S(=O)(=O)NCCn2c(C)cc3ccccc32)cc1 the results were CXXC DNA block -6.1%, Menin-MLL FL inh -23.8, Menin-MLL TR inh 28.2µM* and MBNL1-CUG inh 112.3%.
`O=C1NC(c2ccccc2Cl)Nc2ccccc21` (stereo not drawn) gave CXXC DNA block 21.4%, Menin-MLL FL inh 0.7, Menin-MLL TR inh -2.0%, Akt phos inh -111.2%*, MBNL1-CUG inh 4.9% and S-ASM inh 102.6%.
Screening O=C1CCCC/C1=C/Nc1ccc(S(=O)(=O)Nc2ncccn2)cc1 returned CXXC DNA block -1.9%, Menin-MLL FL inh 5.6, Menin-MLL TR inh -5.4%, Akt phos inh -120.0%*, MBNL1-CUG inh 21.5% and S-ASM inh 3.4%.
Cc1cc2nc(-c3ccc(SCC(=O)N4CCOCC4)nc3)[nH]c2cc1C was read as CXXC DNA block 1.3%, Menin-MLL FL inh 15.5, Menin-MLL TR inh 9.0%, Akt phos inh inactive, MBNL1-CUG inh 26.4% and S-ASM inh -15.6%.
O=c1c(-c2ccccc2)nc2cnc(Nc3ccccc3)nc2n1C[C@H]1CCCO1 was read as Menin-MLL FL inh inconclusive and Menin-MLL TR inh 37.4%.
For Cc1cc(C)c(S(=O)(=O)NCCn2c(C)cc3ccccc32)c(C)c1 the results were CXXC DNA block 8.3%, Menin-MLL FL inh -20.4, Menin-MLL TR inh inconclusive, Akt phos inh inactive, MBNL1-CUG inh 181.0% and S-ASM inh inconclusive.
CSc1nc(C)c2c(n1)N(c1ccc(F)cc1)CC2 was read as CXXC DNA block 9.1%, Menin-MLL FL inh 0.5, Menin-MLL TR inh -2.4%, Akt phos inh -110.6%*, MBNL1-CUG inh inconclusive and S-ASM inh -0.8%.
For COc1cccc(CN(C)C(=O)CNC(=O)c2ccc3c(c2)OCO3)c1OC the results were CXXC DNA block 4.8%, Akt phos inh inactive, MBNL1-CUG inh -10.0% and S-ASM inh -2.6%.
